# FBW7 activator – activators of human E3 ligase FBW7. AID 1259310. 650,000 compounds, 0.13% hits. normalized activity (activation), % at 26.1 µM. Q969H0. AlphaScreen FBW7–phospho-cyclin E peptide binding, activator screen; in the data active = normalized activity above about 1.9%;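 note: purified mutant Fbw7 with reduced substrate affinity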
# GPR151 ag – human GPR151 activation. activation, % at 11.2 µM. PathHunter beta-arrestin GPR151 cells, luminescence. Q8TDV0. 650,000 compounds, 1% hits. AID 1508602; in the data active = activation above about 4.9%;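 note: 0% = median of compound wells and 100% = cells with positive control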
# Target sequence (Q8TDV0 whole entry, looked up): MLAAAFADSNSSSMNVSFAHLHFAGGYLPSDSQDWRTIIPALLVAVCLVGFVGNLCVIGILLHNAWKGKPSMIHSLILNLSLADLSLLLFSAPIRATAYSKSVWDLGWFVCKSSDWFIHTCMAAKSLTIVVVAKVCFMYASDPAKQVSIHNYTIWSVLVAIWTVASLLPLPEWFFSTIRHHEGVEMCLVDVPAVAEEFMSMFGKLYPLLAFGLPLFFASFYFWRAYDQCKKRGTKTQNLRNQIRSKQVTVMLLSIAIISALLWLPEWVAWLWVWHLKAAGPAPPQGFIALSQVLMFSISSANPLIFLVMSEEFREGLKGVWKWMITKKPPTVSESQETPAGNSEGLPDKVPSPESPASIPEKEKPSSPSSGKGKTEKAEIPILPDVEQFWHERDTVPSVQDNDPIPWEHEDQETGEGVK
# MITF inh – blocks human microphthalmia-associated transcription factor; inhibition, % at 2.6 µM; O75030; AlphaScreen MITF homodimerization, bead proximity signal; 650,000 compounds, 0.91% hits; in the data active = inhibition above about 50%;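 note: 0% = vehicle wells with protein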
# TEAD-YAP block – TEAD-YAP interaction inhibition; inhibition, % at 9.12 µM; 640,000 compounds, 1.4% hits; HEK-TIYL cells, TEAD-Gal4/YAP UAS-luciferase luminescence; in the data active = inhibition above about 32%;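 note: 0% = median of test compound wells and 100% = reference inhibitor wells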
# MITF inh conf – human MITF inhibition, confirmation; shares compounds with MITF inh; AlphaScreen MITF homodimerization, biotin/His-MITF beads; 4,700 compounds, 16% hits; inhibition, % at 2.6 µM;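 active = inhibition above a cutoff derived from the DMSO control wells, cut at about 28% in these data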;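 note: 0% = MITF dimer wells with DMSO only; inhibitors lower the bead chemiluminescence by keeping MITF from dimerizing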
# AS interf DR – AlphaScreen optical interference, dose response counter-screen; 480 compounds, 6% hits; AID 1259373; AlphaScreen optical interference counterscreen, cell-free; shares compounds with MITF inh; IC50, µM; call rule not given here
# AlphaScreen intf2 – counter-screen: compounds optically interfering with AlphaScreen | 4,700 compounds, 7.6% hits | inhibition, % at 2.6 µM | LysRS AlphaScreen counterscreen, signal interference, triplicate | shares compounds with MITF inh | AID 1259376;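 active = inhibition above a cutoff derived from the DMSO control wells, cut at about 30% in these data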
# * marks the source's active call; other numbers are inactive results; · = no result given; ! = not confirmed by another sample. Shown are actives, neighbours in structure and some others; about 3.5% of the full set was active somewhere.
SMILES,FBW7 activator,GPR151 ag,MITF inh,TEAD-YAP block,MITF inh conf,AlphaScreen intf2,others
COc1ccc2nc3c(cc2c1)c(N)nn3C(=O)c1ccc([N+](=O)[O-])cc1Cl,-0.1,-0.8,-11.4,-9.5,·,·,
CC1CCCCC1NCc1ccc([N+](=O)[O-])cc1 (centres undefined),0.3,0.4,75.3*,7.4,-9.0,-3.7,
COc1ccc2c(c1)c(CC(=O)NC(c1ccccc1)c1ccc(Br)cc1)c(C)n2C(=O)c1ccc(Cl)cc1 (centres undefined),0.3,0.7,18.3,11.4,·,·,
Cc1ccc2nc(NS(=O)(=O)c3ccc(O)c(C(=O)O)c3)sc2c1,0.0,-3.4,64.7*,10.3,25.8,12.6,
Cc1cc(Br)ccc1N1C(=O)/C(=C/c2ccc(Br)cc2)C=C1c1ccccc1,-0.1,1.7,-3.9,0.3,·,·,
Cc1ccc(NC(=O)C(Cc2c[nH]c3ccccc23)NC(=O)OC(C)(C)C)cc1 (centres undefined),0.1,-0.2,62.5*,6.6,1.5,12.1,
Cc1cc(NC(=O)CNCC2CCCO2)no1 (centres undefined),-0.2,-0.4,54.5*,8.5,-1.5,7.0,
COc1ccc(-n2nc3c(c2NC(=O)c2ccc4c(c2)OCO4)CSC3)cc1,0.0,-0.6,89.2*,18.3,-8.0,-6.3,
CCOC(=O)CSc1nc(=O)cc(N)n1CCc1ccccc1,0.0,-0.9,-3.1,-6.0,·,·,
CN(C)c1cccc(Nc2cc(C(=O)NCCc3ccc(O)cc3)c3ccccc3n2)c1,0.1,0.8,69.8*,0.4,-2.8,3.0,
CCOc1ccc(/C=N/NC(=O)c2ccccc2C)cc1,0.1,-0.7,15.2,-21.4,·,·,
Cc1cccc(Cc2nnc(CCC(=O)N(C)CC3CCN(CC(C)C)CC3)o2)c1,0.3,-1.8,11.7,0.9,·,·,
c1ccc(CCCN2CCN(Cc3ccco3)CC2)cc1,0.0,1.0,55.2*,5.7,-0.2,12.0,
CC1CCCC(N2CCN(Cc3ccc4c(c3)OCO4)CC2)C1 (centres undefined),0.7,-1.0,67.7*,-16.5,-1.1,0.0,
CC(Oc1ccc2c(C(F)(F)F)cc(=O)oc2c1)C(=O)NN (centres undefined),-0.2,3.5,57.8*,0.6,44.2*,-4.4,AS interf DR=>6.56
Cc1cc(C)cc(C(=O)O/N=C(\N)c2cccnc2)c1,0.1,0.5,55.7*,-10.4,-19.8,-1.9,
c1ccc(C2CCC(N3CCN(C4CCCCC4)CC3)CC2)cc1 (centres undefined),-0.1,1.5,33.8,-10.1,·,·,
CCOC(=O)c1csc(NC(=O)c2ccc3ccccc3c2)n1,0.1,0.6,15.0,-17.5,·,·,
COc1cccc(N2C(=O)C3C4c5ccccc5C(C(C)=O)(c5ccccc54)C3C2=O)c1 (centres undefined),-0.2,-0.3,-2.8,-2.4,·,·,
Cc1cc(C)c2c(c1)cc(C)c1nn(Cc3ccccn3)c(=O)n12,1.5,-1.2,14.2,-4.5,·,·,
O=C1O[C@H](C(O)CO)C(O)=C1O (some centres undefined),-0.3,-1.1,76.3*!,-0.5,46.9*,2.2,AS interf DR=>6.48
O=C(NCC(c1ccsc1)N1CCCCCC1)c1c(F)cccc1F (centres undefined),-0.1,1.2,84.4*,-2.1,-16.7,-3.8,
COc1cc(CN2CCC(C(=O)NC3CCCC3)CC2)ccc1O,0.2,0.5,59.6*,4.6,-15.7,2.0,
CNC(=O)c1c(NC(=O)c2ccccc2F)sc2c1CCCC2,0.1,-0.8,2.1,-5.0,·,·,
COc1ccc(C(NC(=O)CCc2ccccc2)NC(=O)CCc2ccccc2)cc1OC,-0.2,-1.2,-1.6,-6.5,·,·,
SMILES,FBW7 activator,GPR151 ag,MITF inh,TEAD-YAP block,MITF inh conf,AlphaScreen intf2,others
CC1CCN(Cc2ccc(-c3nnn(CC(=O)Nc4ccc(F)cc4)n3)cc2)CC1,0.1,-0.1,87.9*,-0.3,9.6,15.6,
COc1ccc(COCC(O)CNCCCn2ccnc2)cc1 (centres undefined),0.0,-3.5,82.5*,-1.0,7.6,-9.6,
CCOC(=O)c1cnc2ccccc2c1Nc1cccc(OC)c1,0.0,2.7,73.4*,-11.7,-3.3,-4.2,
Clc1ccc(CN2CCN(Cc3ccccn3)CC2)cc1,-0.1,-0.8,62.7*,-29.1,-5.7,0.0,
O=C(O)CN1C(=O)C2C3c4ccccc4C(Br)(c4ccccc43)C2C1=O (centres undefined),-0.6,1.0,-5.6,0.1,·,·,
c1cc2c(cc1CN1CCN(C3CCCCCC3)CC1)OCO2,0.5,0.0,65.3*,1.0,-2.1,4.1,
CCOC(=O)C1=C(C)N(c2ccc(Br)cc2)C(=O)/C1=C\c1ccc(C(=O)O)cc1,-0.1,-1.0,-7.0,-11.8,·,·,
O=C(Cc1ccccc1)Nc1ccc(Nc2ccc(-n3cccn3)nn2)cc1,-0.2,1.5,59.8*,-28.0,17.2,20.8,
Cc1nc(N2C(=O)C(=O)/C(=C(/O)c3ccccc3)C2c2cccs2)sc1C (centres undefined),0.0,-0.5,13.8,3.6,·,·,
COCC1CCCN(C(=O)CC2(c3ccccc3Cl)CC(=O)N(C3CCCC3)C2=O)C1 (centres undefined),0.0,-1.0,-0.1,1.0,·,·,
COc1ccccc1N1CCN(c2ncnc3c2cnn3-c2cccc(C)c2)CC1,0.2,2.6,-6.0,15.6,·,·,
Fc1cccc(CN2CCN(CC3CC4C=CC3C4)CC2)c1 (centres undefined),0.3,-0.3,70.5*,5.3,-2.8,-2.1,
COc1ccc(OC)c(S(=O)(=O)Nc2ccc(C(=O)O)cc2)c1,-0.2,-0.1,-0.5,1.7,·,·,
COc1ccc(-c2cnnc(NCc3cnc(C)cn3)n2)cc1,0.1,0.8,7.7,0.5,·,·,
COc1ccc(CN2CCN(C3CCC(c4ccccc4)CC3)CC2)c(OC)c1 (centres undefined),0.3,-1.8,58.3*,-1.1,16.1,18.9,
CC(Oc1ccc(Br)cc1)C(=O)Nc1ccccc1 (centres undefined),-0.2,-1.1,-15.8,0.9,·,·,
Cc1ccc2c(c1)N(C(=O)CCC(=O)Nc1cccc(F)c1)CC(C)O2 (centres undefined),0.0,-0.6,6.8,-4.1,·,·,
Cc1cc(C)c(OCCCCN2CCNCC2)c(Cl)c1,-0.1,-0.9,70.2*,-9.9,4.8,0.0,
CCCN(CCC)S(=O)(=O)c1ccc(N)cc1,0.0,0.4,1.7,6.0,·,·,
CC1=C(C(=O)OCCOc2ccccc2)C(c2coc3ccc(Cl)cc3c2=O)C2=C(CCCC2=O)N1 (centres undefined),0.0,-0.5,-16.3,-0.8,·,·,
O=C(Nc1ccc(N2CCOCC2)cc1)c1ccc2nc(Nc3ccc(N4CCOCC4)cc3)sc2c1,-0.2,0.3,4.9,-3.7,·,·,
CC(=O)Nc1ccc(Nc2nc(-c3ccc(C(=O)N4CCN(C)CC4)cc3)nc3c2ncn3C2CCCCC2)cc1,0.0,-0.8,-0.2,-14.3,·,·,
O=C(CNC(=O)c1cccc(F)c1)N/N=C/c1cc([N+](=O)[O-])ccc1O,-0.4,0.2,26.5,-2.3,·,·,
N#Cc1ccc(NC(=O)c2cc(-c3ccc(Br)cc3)on2)cc1,-0.2,-0.6,-8.1,-7.7,·,·,
CCOC(=O)c1c(N2C(=O)CCC2=O)sc2c1CCC(C)C2 (centres undefined),-0.1,1.2,9.5,4.2,·,·,
Cc1ccc2cc(CCNC(=O)Cc3ccccc3)c(=O)[nH]c2c1,-0.1,0.6,-3.4,-2.0,·,·,
CS(=O)(=O)N1CCN(Cc2ccccn2)CC1,-0.6,-1.5,76.7*,-5.5,6.5,15.4,
COC(=O)CC1(O)c2ccccc2C(=O)N1Cc1ccccc1 (centres undefined),0.2,1.4,12.0,7.4,·,·,
COc1ccc(N2C(=O)C3C4CC(=O)C(c5ccccc54)C3C2=O)cc1 (centres undefined),0.7,-0.2,10.5,5.2,·,·,
